Experiment: Plasmodium falciparum growth inhibition, primary screen, strain 3D7, DAPI fluorescence, 100 nL (AID 1184);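 note: parasites grown inside human red blood cells in medium with human serum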
Details: P. falciparum 3D7 growth, 3 d, higher = more signal

| Compound | z-score |
| --- | --- |
| CCCCC(O)C1C=CC2C(=O)N(C)C(=O)C2N1Nc1ccccc1 (stereo not given) | -0.286 |
| O=C1C2C=CC(C(O)c3cccs3)N(Nc3ccccc3)C2C(=O)N1c1ccccc1 (stereo not given) | -0.459 |
| COC(=O)[C@@]1(Cc2ccccc2)[C@@H]2[C@@H](CC(=O)[C@H]2CC(=O)C(=O)N(C)C)CN1C(=O)c1ccccc1 | -1.23 |
| CC=CC(O)C1C=CC2C(=O)N(C)C(=O)C2N1NC(=O)OC(C)(C)C (stereo not given) | 0.675 |
| CN(C)C(=O)[C@]1(Cc2ccccc2)N=C(c2ccc(OCCCO)cc2)O[C@@H]1c1ccccc1 | -2.38 |
| C=CCC(OC(C)=O)[C@@H]1[C@@H](N(Cc2cccc3ccccc23)C(=O)c2ccc(-c3ccccc3)cc2)c2cc(OCCCO)ccc2N1C(=O)c1ccc2ccccc2n1 (stereo not given in full) | -0.198 |
| C=CCC(OC(C)=O)[C@@H]1[C@@H](N(Cc2ccc(-c3ccccc3)cc2)C(=O)c2ccc(-c3ccccc3)cc2)c2cc(OCCCO)ccc2N1C(=O)c1ccc2ccccc2n1 (stereo not given in full) | -0.273 |
| NC(=O)NCC#Cc1ccc2c(c1)[C@]1(C(=O)N2)[C@H](C(=O)N2CCCCCCC2)[C@H]2C(=O)O[C@H](c3ccccc3)[C@H](c3ccccc3)N2[C@@H]1c1ccc(O)cc1 | 0.285 |
| C=CCC(OC(C)=O)[C@@H]1[C@@H](N(Cc2ccc(-c3cccc(C(F)(F)F)c3)o2)C(=O)Cc2ccc(F)cc2)c2cc(OCCCO)ccc2N1C(=O)c1ccc2ccccc2c1 (stereo not given in full) | -0.681 |
| O=C1C2C=CC(C(O)c3ccc([N+](=O)[O-])cc3)N(Nc3ccccc3)C2C(=O)N1c1ccccc1 (stereo not given) | 0.45 |
| O=C1c2ccccc2[C@@]2(Cc3ccccc3N(Cc3ccccc3)C2=O)[C@H](c2ccc(CO)cc2)N1Cc1ccccc1 | 1.37 |
| CCOC(=O)C[C@H]1[C@H](OC(=O)Cc2ccc3c(c2)OCO3)[C@@H](NC(=O)c2ccccc2)c2cc(OCCCO)ccc2N1C(=O)Cc1ccc(OC)cc1 | -1.35 |
| CCOC(=O)C[C@H]1[C@H](OC(=O)c2ccc(-c3ccccc3)cc2)[C@@H](NC(=O)CC(C)C)c2cc(OCCCO)ccc2N1C(=O)Cc1ccc(OC)cc1 | -0.0881 |
| CC(C)CNC(=O)[C@@H]1c2ccccc2C(=O)N(C2Cc3ccccc3C2)[C@H]1c1ccc(CO)cc1 | 0.134 |
| C=C(COC)C(=O)CC[C@@H](OC(C)=O)c1ccc(OCCO)cc1 | -0.964 |
| COCCOC(=O)N1C(=O)[C@@]2(c3cc(C#CC4(O)CCCCCC4)ccc31)[C@H](c1ccc(OCCO)cc1)N1[C@H](c3ccccc3)[C@H](c3ccccc3)OC(=O)[C@H]1[C@@H]2C(=O)N1CCCCCCC1 | -2.43 |
| [N-]=[N+]=NCc1ccccc1C[C@]1(C(=O)O)COC(c2ccc(OCCCO)cc2)=N1 | 1.24 |
| N[C@@H](Cc1ccccc1)Cn1cc(C2(O)CCCCC2)nn1 | 0.493 |

| Compound | z-score |
| --- | --- |
| Cc1ccc(F)cc1S(=O)(=O)N[C@@H]1CCN(Cc2ccc3[nH]ccc3c2)C1 | -1.3 |
| COCCOC(=O)N1C(=O)[C@@]2(c3cc(C#CC4=CCCCC4)ccc31)[C@H](c1ccccc1OCCO)N1[C@H](c3ccccc3)[C@H](c3ccccc3)OC(=O)[C@H]1[C@@H]2C(N)=O | -2.27 |
| CC1(C)OC[C@@]23C=C(Br)[C@@H](C[C@H]12)[C@@]1(CO1)C3=O | 1.96 |
| CN1C(=O)C2C=CC(C(O)c3ccc(-c4ccccc4)s3)N(Nc3ccccc3)C2C1=O (stereo not given) | 1.23 |
| C=C(COC)/C(=C/C[C@H](OC(=O)c1ccncc1)c1ccc(OCCO)cc1)c1cc(C(=O)OC)ccc1OC | -3.05 |
| COCCn1c(C(=O)N2CCCC2)cc2c1C[C@H]1CN(C(=O)c3ccccc3)[C@@](Cc3ccccc3)(C(=O)OC)[C@@H]21 | -1.22 |
| CCC[C@@H]1C=C(C(=O)OCC)[C@H](c2ccccc2)N1S(=O)(=O)c1ccc(C)cc1 | -2.11 |
| COCC(=C=CC[C@@H](O)c1cccc(OCCO)c1)C[C@@H](O)COCc1ccccc1 | -1.71 |
| CC(C)[C@@H](C(=O)O)n1cc(-c2ccccc2)nn1 | 0.273 |
| CN(C)CCCCNC(=O)[C@H]1C[C@H]2C(=O)NCC(=O)N2[C@H]1c1cccc(OCCO)c1 | 0.256 |
| [N-]=[N+]=NCc1ccccc1C[C@]1(C(=O)N2CCOCC2)N=C(c2ccc(OCCCO)cc2)O[C@H]1c1ccccc1CN=[N+]=[N-] | -2.28 |
| C=CCNC(=O)[C@@H]1[C@H]2C(=O)O[C@H](c3ccccc3)[C@H](c3ccccc3)N2[C@H](c2ccccc2OCCO)[C@@]12C(=O)N(C(=O)OCCOC)c1ccc(C#CCCO)cc12 | -2.09 |
| CC(C)=CCN(C(=O)C#Cc1ccccc1)[C@H](CO)c1ccccc1 | -1.83 |
| Cc1ccccc1C(O)C1C=CC2C(=O)N(c3ccccc3)C(=O)C2N1Nc1ccccc1F (stereo not given) | 0.907 |
| C=CC[C@]1(C(=O)NCc2ccccc2)COC(c2ccc(OCCCO)cc2)=N1 | -0.823 |
| C=C(/C(=C/C[C@@H](OC(C)=O)c1ccccc1OCCO)c1cc(C(=O)OC)ccc1OC)C(C)C | -2.8 |
| CCCC=C(CCC)[C@@H](NS(=O)(=O)c1ccc(Cl)cc1)c1ccccc1 | -1.11 |
